# Data from PubChem BioAssay.
# Activity calls are given as the source filed them. Cut-off read from the data, not from the text of the source, unless noted: active = inhibition above about 80%; inactive = the rest.
# Tests used:
# [1] = LFS_MB_P medulloblastoma growth inhibition, cell-based, chromothripsis tumors, cisplatin or BGB combos (AID 1671449); conditions: LFS_MB_P medulloblastoma cells;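 note: cells exposed for 96 hours; 0% = vehicle DMSO and 100% = killing by high DMSO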
# [2] = HDN33 neuroblastoma growth inhibition, cell-based, chromothripsis tumors, cisplatin or BGB combos (AID 1671450); conditions: HDN33 neuroblastoma cells, stronger effect = higher value;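 note: cells exposed to compound for four days; 0% = vehicle DMSO and 100% = cell killing by high DMSO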
# [3] = ICB984 medulloblastoma cell growth inhibition, synergistic combos for chromothripsis tumors, cisplatin or BGB combos (AID 1671451; call rule not given here;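 note: cells exposed for 96 hours before readout; 0% = vehicle DMSO and 100% = killing by high DMSO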); conditions: ICB984 medulloblastoma cells, drug combinations, stronger effect = higher value
# [4] = LFS_MB_1R medulloblastoma cell growth inhibition, synergistic combos for chromothripsis tumors, cisplatin or BGB combos (AID 1671452); conditions: LFS_MB_1R medulloblastoma cells, stronger effect = higher value;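 note: cells exposed for 96 hours before readout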
# [5] = HTB85 osteosarcoma cell growth inhibition, synergistic combos for chromothripsis tumors, BGB or cisplatin IC20 combos (AID 1671453); conditions: HTB85 osteosarcoma cells, drug combinations, stronger effect = higher value;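 note: cells exposed for 96 hours before readout; 0% = vehicle DMSO and 100% = high DMSO killing control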
# [6] = CRL2098 osteosarcoma cell growth inhibition, synergistic combos for chromothripsis tumors, BGB or cisplatin IC20 combos (AID 1671454); conditions: CRL2098 osteosarcoma cells, drug combinations, stronger effect = higher value;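 note: cells exposed for 96 h before readout; 0% = vehicle DMSO and 100% = killing by high DMSO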
# [7] = HD-MB03 medulloblastoma cell growth inhibition, synergistic combos for chromothripsis tumors, BGB or cisplatin IC20 combos (AID 1671455; in the data active = inhibition above about 83%;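 note: 0% = vehicle DMSO and 100% = high DMSO as cytotoxic control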); conditions: HD-MB03 medulloblastoma cells, stronger effect = higher value
# [8] = UWB1.289 ovarian carcinoma cell growth inhibition, synergistic combos for chromothripsis tumors, BGB or cisplatin combos (AID 1671456); conditions: UWB1.289 ovarian carcinoma cells, stronger effect = higher value;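 note: cells exposed to compound for four days; 0% = vehicle DMSO and 100% = killing by high DMSO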
# [9] = MDA-MB-436 breast carcinoma cell growth inhibition, synergistic combos for chromothripsis tumors, BGB or cisplatin combos (AID 1671458; call rule not given here;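 note: cells exposed for 96 hours; 0% = vehicle DMSO and 100% = killing by high DMSO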); conditions: MDA-MB-436 breast carcinoma growth inhibition, drug combinations, stronger effect = higher value
# [10] = growth inhibition of BT084 medulloblastoma cells, cell-based, ICGC_MB145, cisplatin and BGB IC40 combos (AID 1671461); conditions: drug combinations, stronger effect = higher value;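 note: cells exposed to drugs for 96 hours; 0% = vehicle DMSO and 100% = high DMSO full killing control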
# [11] = growth inhibition of RCMB18 medulloblastoma cells, cell-based, cisplatin and BGB IC40 combos (AID 1671462); conditions: stronger effect = higher value;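 note: cells exposed to compound for four days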
# [12] = growth inhibition of CRL1545 osteosarcoma cells, cell-based, cisplatin and BGB IC20 combos (AID 1671464); conditions: stronger effect = higher value;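 note: cells exposed to compound for 96 hours before readout; 0% = vehicle DMSO and 100% = high DMSO killing control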
# [13] = measured here: combination with BGB IC40, at 0.05 µM
# [14] = measured here: with BGB IC20 combination, at 0.5 µM
# [15] = measured here: with cisplatin IC20 combination, at 0.5 µM
# [16] = measured here: combination with cisplatin, at 0.5 µM
compound,measurement,setting,value
NC(=O)c1nc(F)c[nH]c1=O,inhibition,"[1]; at 0.5 µM, stronger effect = higher value",-5.96% (inactive)
same,inhibition,"[1]; measured here: combination with BGB IC20, at 0.005 µM",-6.89%
same,inhibition,"[1]; measured here: combination with BGB IC40, at 0.005 µM",86.3%
same,inhibition,[1]; [13],2.5%
same,inhibition,"[1]; measured here: combination with cisplatin, at 0.5 µM, stronger effect = higher value",-12.3%
same,inhibition,"[1]; measured here: combination with cisplatin, at 5 µM, stronger effect = higher value",-15%
same,inhibition,"[2]; BGB combo, at 5 µM",-13.7%
same,inhibition,[2]; at 0.5 µM,0.69% (inactive)
same,inhibition,"[2]; cisplatin combo, at 5 µM",-13.9%
same,inhibition,[2]; [14],-3.64%
same,inhibition,[2]; [15],-5.09%
same,inhibition,"[2]; single agent, at 5 µM",9.18%
same,inhibition,"[3]; BGB IC20 combo, at 0.005 µM",-3.29%
same,inhibition,"[3]; BGB IC40 combo, at 0.005 µM",-2.11%
same,inhibition,"[3]; BGB IC40 combo, at 0.05 µM",0.125%
same,inhibition,[3]; at 0.5 µM,0.29% (inactive)
same,inhibition,"[3]; cisplatin combo, at 0.05 µM",-4.93%
same,inhibition,"[3]; cisplatin combo, at 0.5 µM",4.34%
same,inhibition,"[3]; cisplatin combo, at 5 µM",4.92%
same,inhibition,"[3]; measured here: 5 uM single agent, at 5 µM",-8.47%
same,inhibition,[4]; at 0.5 µM,1.01% (inactive)
same,inhibition,[4]; [13],2.61%
same,inhibition,[4]; [16],-16.3%
same,inhibition,"[4]; measured here: combination with cisplatin, at 5 µM",16.6%
same,inhibition,[5]; at 0.5 µM,1.18% (inactive)
same,inhibition,"[5]; measured here: with BGB IC20, at 0.5 µM",-2.45%
same,inhibition,"[5]; measured here: with BGB IC20, at 5 µM",5.78%
same,inhibition,"[5]; measured here: with cisplatin IC20, at 0.5 µM",-2.57%
same,inhibition,"[5]; measured here: with cisplatin IC20, at 5 µM",4.67%
same,inhibition,"[5]; single agent, at 5 µM",17.5%
same,inhibition,[6]; at 0.5 µM,-7.02% (inactive)
same,inhibition,"[6]; measured here: combination with BGB at IC20, at 0.5 µM",-19%
same,inhibition,"[6]; measured here: combination with cisplatin at IC20, at 0.5 µM",9.34%
same,inhibition,[7]; at 0.5 µM,0.58% (inactive)
same,inhibition,"[7]; measured here: combo with BGB at IC20, at 0.5 µM",5.69%
same,inhibition,"[7]; measured here: combo with cisplatin at IC20, at 0.5 µM",-1.93%
same,inhibition,[8]; at 0.5 µM,4.26% (inactive)
same,inhibition,"[8]; measured here: inhibition with BGB combination, at 0.05 µM",6.54%
same,inhibition,"[8]; measured here: inhibition with cisplatin combination, at 0.05 µM",-1.23%
same,inhibition,[9]; at 0.5 µM,-2.87% (inactive)
same,inhibition,"[9]; measured here: BGB combination, at 0.5 µM",-1.29%
same,inhibition,"[9]; measured here: BGB combination, at 5 µM",-9.17%
same,inhibition,"[9]; measured here: cisplatin combination, at 0.5 µM",-10.9%
same,inhibition,"[9]; measured here: cisplatin combination, at 5 µM",-5.06%
same,inhibition,[10]; at 0.5 µM,-1.11% (inactive)
same,inhibition,"[10]; cisplatin combination, at 0.5 µM",6.95%
same,inhibition,"[10]; cisplatin combination, at 5 µM",-101%
same,inhibition,"[10]; measured here: BGB IC40 combination 0.05 uM, at 0.05 µM",-16.8%
same,inhibition,"[10]; single agent, at 5 µM",4.66%
same,inhibition,[11]; at 0.5 µM,-6.23% (inactive)
same,inhibition,"[11]; cisplatin combo, at 5 µM",8.94%
same,inhibition,"[11]; measured here: BGB IC40 combination, at 0.05 µM",-10.5%
same,inhibition,[11]; [16],-26.7%
same,inhibition,"[11]; single agent, at 5 µM",14.2%
same,inhibition,[12]; at 0.5 µM,13.8% (inactive)
same,inhibition,[12]; [14],6.76%
same,inhibition,[12]; [15],16%
same,inhibition,"[12]; single agent, at 0.05 µM",-15.2%
same,inhibition,"[12]; single agent, at 5 µM",-29.6%
